D3 antag = antagonists of human D3 dopamine receptor; P35462; D3R cells, DiscoveRx beta-arrestin luminescence, antagonist mode; active compounds read low; max response, negative = inhibition, %; actives 2.5% (n = 360,000); AID 652054; in the data active = max response below about -50%; inconclusive = no clear call, values can overlap the other calls; note: % is set by controls: 0 for no effect and ±100 for the full control effect
Target sequence (P35462 whole entry, looked up): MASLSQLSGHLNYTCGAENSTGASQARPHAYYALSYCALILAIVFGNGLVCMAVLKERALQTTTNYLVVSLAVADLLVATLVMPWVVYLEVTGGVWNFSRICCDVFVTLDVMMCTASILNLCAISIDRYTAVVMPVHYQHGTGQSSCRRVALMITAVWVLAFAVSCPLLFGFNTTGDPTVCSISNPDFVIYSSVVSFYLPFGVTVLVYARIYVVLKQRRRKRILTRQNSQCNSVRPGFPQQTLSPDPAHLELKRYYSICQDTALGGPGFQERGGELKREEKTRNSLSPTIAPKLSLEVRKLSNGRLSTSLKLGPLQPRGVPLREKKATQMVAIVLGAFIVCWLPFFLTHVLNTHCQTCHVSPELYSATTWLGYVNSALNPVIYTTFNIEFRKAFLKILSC
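Cells plated overnight at 1500 cells/well, then exposed to library compounds with dopamine controls for 90 minutes at 37 degrees C. DiscoveRx reagent added for 30–60 minutes at room temperature; luminescence read, quantitative HTS format.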
a7 integrin act = integrin-mediated muscular dystrophy alleviation activation; Potency, µM (top dose mostly 38.3 µM), for the others: top-dose activation, usual class: activators; actives 0.064% (n = 350,000); alpha7betagal myoblasts, beta-gal FDG fluorescence, 48 h; AID 624291;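 note: potency is the fitted concentration of half-maximal effect; 100% = response of the positive control SU9516; nearly all actives have a fitted effect of over 60% in size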
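alpha7betagal+/- myoblasts (passage 13, 250/well) treated 48 h at 37C with compounds at 1:260 dilution of DMSO stock. Lysed, then beta-galactosidase activity read as FDG fluorescence (ex 480/em 540) after 30 min, with pre-read for autofluorescence.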
PTHR1 ag = activates the human parathyroid hormone receptor PTHR1. Potency, µM (highest dose often 115 µM), for inactives: top-dose activation, usual class: activators. Q03431. actives 0.075% (n = 410,000). HEK293 GP2 PTHR1 cells, GloSensor cAMP luminescence, 1 h; note: potency is the fitted concentration of half-maximal effect; nearly all actives have a fitted effect of over 55% in size
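HEK-293-derived GP2 cells expressing PTHR1 and a GloSensor cAMP reporter, 3,000/well, plated overnight, given luciferin plus IBMX (each 0.5 mM as added) for 1 h at 37 °C, then compound for 1 h at 37 °C. Luminescence was read after 15 min at room temperature.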
DRD3 agonist = activates the human D3 dopamine receptor | P35462 | AID 652048 | max activation, % | D3R DiscoveRx beta-arrestin cells, luminescence, 90 min | actives 0.58% (n = 410,000); in the data active = max activation above about 30%; note: 0% is about no effect
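Agonist mode: compounds and dopamine controls were applied to plated cells for 90 min at 37 degrees C after an overnight attachment at 1500 cells/well. Luminescent read-out followed 30 - 60 minutes at room temperature with DiscoveRx detection reagent.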
CBFb RUNX1 block = blocks binding between human CBF-beta and RUNX1; 230,000 tested, under 10 active; AlphaScreen CBFb-His/RUNX1-biotin binding, biochemical; Q01196+Q13951; Potency, µM (series often up to 59.8 µM), inactives show at the highest dose activity, negative = inhibition, actives largely listed as inhibitors; AID 1477; note: % of control where 0% means no effect
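Proteins preincubated together for 20 min at RT before compound addition; 15 min later, nickel and streptavidin beads were added and left 90 min prior to AlphaScreen measurement.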
MBNL1 CUG block = blocks human MBNL1 binding to CUG repeat RNA; actives 0.036% (n = 280,000); TR-FRET MBNL1-His/biotin-(CUG)12 binding, 665/545 ratio; Q9NR56; Potency, µM (doses to about 57.5 µM), for the others: top-dose activity change, negative = inhibition, hits mostly inhibitors; active = well fitted inhibition curve with a large enough effect in the signal ratio, with a control signal flat, not every such curve was filed as active; inconclusive = small, poorly fitted or top-dose-only effect, or effect the other way, or a change in a side signal; inactive = no such curve, though single readings can be large or run the other way; the % refers to the signal ratio; note: potency is the fitted concentration of half-maximal effect; % is set by controls: 0 for no effect and ±100 for the full control effect
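TR-FRET between His-tagged MBNL1 and biotin-(CUG)12 RNA, detected with Tb anti-His antibody (0.055 ng/ul) and streptavidin-XL665 (5 nM), 60 min at room temperature. Compounds titrated 92 nM to 58 uM; 665/545 nm ratio normalized to buffer and complex controls.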
The depositor's hits bear a star; i = inactive; u = inconclusive; x = not tested or not shown; [ ] = remark or other dose. An excerpt weighted towards active compounds, which were near 2.8% of everything screened. Unless noted, calls come from the whole dose curve; as a rule, active = well fitted curve in the direction sought with a large enough effect; inconclusive = small, poorly fitted or top-dose-only effect, or another doubt; inactive = no such curve, though single readings can be large; an effect the other way counts as inactive or inconclusive.

SMILES	D3 antag	a7 integrin act	PTHR1 ag	DRD3 agonist	CBFb RUNX1 block	MBNL1 CUG block
COc1ccc(OCc2nnc(SCC(=O)Nc3nnc(C4CC4)s3)n2C)cc1	16	-9%	i	-1	x	-4%
CN(CC(=O)Nc1cccc(F)c1)C(=O)c1ccc(-c2ccc(Cl)cc2)o1	-11	11µM*	i	-8	x	5%
COc1cc(NC(=O)COc2ccc([N+](=O)[O-])cc2)ccc1NC(=O)c1ccco1	-4	-7%	-3%	1	x	x
Clc1cccc(OCCN2CCCC2)c1	-73*	10%	u	-11	x	2%
O=C(Cc1ccc(Br)cc1)OCC(=O)N1CCOCC1	-10	-7%	-11%	-1	x	x
COc1ccccc1N1CCN(CCCN2C(=O)C3CCCCN3C2=O)CC1 (stereo not drawn)	-66*	18%	-5%	-12	x	x
Cc1ccc2oc(-c3ccccc3)c(C(=O)O)c(=O)c2c1	-53*	19%	i	-2	-7%	-6%
CC(=O)Nc1ccc(-c2ccnc3c2CC(C)(C(=O)Nc2ccc4c(c2)OCO4)O3)cc1 (stereo not drawn)	0	x	-7%	-15	x	x
CN(C)S(=O)(=O)c1cccc(C(=O)Nc2ccc(Cl)cn2)c1	-77*	-2%	i	-10	-5%	7%
COC(=O)c1ccc(OCCCCN(C)Cc2ccccc2)cc1	-29	-2%	13%	-28	x	-1%
O=C1C2CCCCN2C(=O)N1CCN1CCN(c2ccc(F)cc2)CC1 (stereo not drawn)	15	-1%	i	-14	x	x
COc1ccc(NC(=O)Cn2c(=O)n(CCCC(=O)NCCc3ccc(C)cc3)c(=O)c3ccccc32)cc1Cl	x	x	i	6	x	x
COc1ccc(CCN2C(=O)C3C4C=CC(C3C2=O)C2C(=O)N(CCc3ccc(OC)c(OC)c3)C(=O)C42)cc1OC (stereo not drawn)	-19	-10%	-20%	31*	1%	-6%
CCOC(=O)/C(=C/c1c(C)n(C)c2ccc([N+](=O)[O-])cc12)C(C)=O	-54*	-53%	-37%	-9	5%	u
Cc1ccc(N=Cc2c(O)n(-c3ccc4c(c3)OCO4)c(=O)c3ccccc23)cc1	-59*	3%	-33%	2	-6%	5%
OCC1CCCN(C2CCN(Cc3nc(Cc4cccc(C(F)(F)F)c4)no3)CC2)C1 (stereo not drawn)	15	14%	i	30*	2%	13%
COc1cc(CN(C)C)cc(C=O)c1O	3	-3%	i	-3	3%	9%
CSCCCNC(=O)c1ccc(OC2CCN(CCc3ccccc3)CC2)cc1	-85*	-42%	-60%	-20	-1%	-1%
CC(=O)Nc1ccc(C2Nc3c(C)cc(C)cc3-c3cc(C)nn32)cc1 (stereo not drawn)	x	x	i	-14	x	x
Cc1nn(CCC(=O)NCc2ccc(N(C)C)cc2)c(=O)c2nn(-c3ccccc3)c(C)c12	1	-26%	-64%	-1	x	-8%
c1ccc(CN2CCN(c3ncccn3)CC2)cc1	-25	14%	i	24	x	-6%
COc1cccc(C2C(C(=O)c3cccs3)=C(O)C(=O)N2c2cc(C)on2)c1 (stereo not drawn)	-55*	6%	i	10	-1%	u
O=C(NCc1cccs1)C1C(=O)Nc2ccccc2C(=O)N1C1CCCC1 (stereo not drawn)	-5	x	-14%	-5	x	x
CCOC(=O)c1oc2ccccc2c1NC(=O)c1ccccc1OC	39	1%	-25%[57.5 µM]	50*	20%	3%
Cc1c(C)c2ccc(OCC(=O)N3CC[C@@]4(O)CCCC[C@H]4C3)cc2oc1=O	11	-9%	i	33*	x	12%
SMILES	D3 antag	a7 integrin act	PTHR1 ag	DRD3 agonist	CBFb RUNX1 block	MBNL1 CUG block
CCc1ccc(/C=C/C(=O)c2cc(Br)ccc(=O)c2O)cc1	u	-52%	-21%[57.5 µM]	-14	-27%	6%
Cc1c(C)n(C)c2ccc(C(=O)NCCCN3CCCC3)cc12	0	-18%	i	2	x	-5%
CCC1C(c2ccccc2)N(C)C(c2ccccc2)CC1(O)c1ccccc1 (stereo not drawn)	3	0%	-14%	-12	6%	-2%
O=C(O)c1cnc(-c2ccccc2)nc1-c1ccccc1	3	6%	-6%	4	-9%	x
CC(=NNC(=S)Nc1cccc(C)c1)c1ccccn1	-20	-15%	-51%	-5	x	x
CCC(C)c1ccc(OCC(=O)Nc2cccc3ccc(C)nc23)cc1 (stereo not drawn)	x	x	i	-1	x	x
Cc1ccc(S(=O)(=O)Nc2ccccc2F)cc1C(=O)NNC(=O)c1ccccc1O	9	-15%	-17%	12	x	x
COc1cc2c(cc1OC)C(=Cc1ccc(N(C)C)cc1)C=C2	14	5%	-4%	33*	x	x
CCN(CCO)Cc1cn[nH]c1-c1ccc(C)c(C)c1	-66*	21%	-6%	3	3%	-5%
CSc1cccc(NC(=O)CN2C(=O)COc3ccc(Cl)cc32)c1	x	x	i	-4	x	x
C[C@H](NC(=O)c1ccc(Cl)cc1)C(=O)NNC(=O)c1cccs1	5	8%	i	1	x	x
COc1ccc(CCNC(=O)CCN2C(=O)COc3ccc(C)cc32)cc1OC	-65*	2%	-36%	-3	-2%	0%
COc1ccccc1C(CNC(=O)c1cccc(NS(=O)(=O)c2ccc(C)c(F)c2)c1)N(C)C (stereo not drawn)	0	-31%	i	-27	x	x
CN1CCN(C(=O)/C(=C/c2ccccc2)c2ccccc2)CC1	-59*	10%	-15%	-29	-3%	6%
Cc1ccc2nc(Cl)c3nnnn3c2c1	-109*	-63%	-36%	-6	u	u
CCOC(=O)c1c(CN2CCCCC2)n(C)c2cc(Br)c(O)cc12	-87*	-7%	i	-59	-3%	-1%
Cc1ccc(-c2[nH]c3cc(C(=O)NCCCn4ccnc4)ccc3c(=O)c2O)cc1	-64*	-9%	i	7	u	u
O=C(O)Cc1ccc(N2N=C(c3ccccc3)CC2=O)cc1	0	x	-8%	-11	x	x
COc1ccc(CCN(C(=O)c2ccc(F)cc2)C2=CC3CCC(C2)N3C)cc1OC (stereo not drawn)	-56*	0%	i	2	7%	4%
Cc1ccccc1-c1nc(Cc2ccccc2)no1	-53*	24%	-20%	4	20%	-8%

Compound activity as filed in PubChem.
